Measurements: paper PMC4336329 (PLoS ONE, 2015)
About 14,000 (4.5%) of roughly 310,000 compounds showed an effect of 50% or more. Effects have a minus sign here. The list comes from a sample in which strong results are over-represented; it also holds similar structures and randomly drawn compounds.

target: human ether-à-go-go-related gene (hERG) potassium channel (human, UniProt Q12809); assay: primary screen, population patch clamp on CHO cells stably expressing hERG; higher = less effect of the substance
Sequence (Q12809 whole entry, looked up): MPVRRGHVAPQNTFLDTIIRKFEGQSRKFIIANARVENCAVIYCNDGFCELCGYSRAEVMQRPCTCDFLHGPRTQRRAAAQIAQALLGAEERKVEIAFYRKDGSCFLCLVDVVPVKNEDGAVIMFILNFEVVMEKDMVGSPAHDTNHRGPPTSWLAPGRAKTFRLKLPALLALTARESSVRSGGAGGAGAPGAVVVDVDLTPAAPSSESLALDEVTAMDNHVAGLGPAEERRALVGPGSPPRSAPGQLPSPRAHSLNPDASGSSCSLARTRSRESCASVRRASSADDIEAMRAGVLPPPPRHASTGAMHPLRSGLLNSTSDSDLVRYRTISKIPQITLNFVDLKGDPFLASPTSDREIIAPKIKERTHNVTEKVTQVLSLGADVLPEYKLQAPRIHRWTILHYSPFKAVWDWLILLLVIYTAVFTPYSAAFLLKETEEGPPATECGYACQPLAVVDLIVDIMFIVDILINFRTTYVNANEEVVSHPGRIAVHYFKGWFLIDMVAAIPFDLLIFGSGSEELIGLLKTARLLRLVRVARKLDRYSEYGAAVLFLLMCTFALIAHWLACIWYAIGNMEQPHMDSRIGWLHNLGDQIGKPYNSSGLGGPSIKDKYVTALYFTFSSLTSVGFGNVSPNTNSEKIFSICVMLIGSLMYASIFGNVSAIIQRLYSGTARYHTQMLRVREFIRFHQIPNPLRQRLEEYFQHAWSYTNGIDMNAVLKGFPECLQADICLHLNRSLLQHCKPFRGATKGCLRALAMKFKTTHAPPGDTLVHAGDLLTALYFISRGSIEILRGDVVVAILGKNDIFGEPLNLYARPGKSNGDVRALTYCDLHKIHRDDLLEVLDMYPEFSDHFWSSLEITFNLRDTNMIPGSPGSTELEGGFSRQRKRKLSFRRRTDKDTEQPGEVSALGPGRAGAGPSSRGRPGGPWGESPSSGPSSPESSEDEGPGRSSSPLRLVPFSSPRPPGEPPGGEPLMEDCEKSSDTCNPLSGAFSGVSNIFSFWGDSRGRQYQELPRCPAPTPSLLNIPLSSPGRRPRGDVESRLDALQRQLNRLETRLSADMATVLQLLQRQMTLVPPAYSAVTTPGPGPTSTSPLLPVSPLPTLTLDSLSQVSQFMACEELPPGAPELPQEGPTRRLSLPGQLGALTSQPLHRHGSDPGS
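Note: peak tail current of the secondary pulse compared with the same well before compound.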

Point of comparison: `CCOc1ccc(Oc2ccc(S(=O)(=O)N3CCOCC3)cc2NC(=O)C2=COCCO2)cc1`, “hERG current change (%, negative = inhibition) at 10uM” value -41.9%. Against it:
- CCN1CCN(c2ncc(C(=O)Nc3cc(Cl)ccc3OC)c3ccccc23)CC1 — lower, -61.5%
- CCN1CCN(c2ncc(C(=O)Nc3c(F)cc(F)cc3Br)c3ccccc23)CC1 — lower, -60%
- CCN1CCN(C(=O)Nc2cc(Cl)ccc2OC)CC1 — higher, 2.98%
- CCN1CCN(c2ncc(C(=O)Nc3ccccc3C(=O)OC)c3ccccc23)CC1 — lower, -47.2%
- O=C(Nc1c(F)cccc1F)c1cnc(N2CCN(c3ccccn3)CC2)c2ccccc12 — higher, -4.56%
- Cc1cc(C)c(C)c(S(=O)(=O)NCC(=O)N2CCCC2)c1C — higher, 7.49%
- Clc1ccc(SCCN2CCNCC2)cc1.O=C(O)C(=O)O — higher, -5.25%
- Clc1ccc(SCCOCCN2CCCCC2)cc1.O=C(O)C(=O)O — lower, -82%
- Clc1ccc(SCCOCCN2CCCCCC2)cc1.O=C(O)C(=O)O — lower, -73.3%
- Clc1ccc(SCCCCN2CCNCC2)cc1.O=C(O)C(=O)O — lower, -48.7%
- Clc1ccc(SCCOCCN2CCOCC2)cc1.O=C(O)C(=O)O — higher, 1.54%
- CCC(C)NCCOCCSc1ccc(Cl)cc1.O=C(O)C(=O)O (stereo not shown) — lower, -46.9%
- Clc1ccc(SCCCCN2CCOCC2)cc1.O=C(O)C(=O)O — higher, -22.5%
- CC(C)NCCOCCSc1ccc(Cl)cc1.O=C(O)C(=O)O — higher, -30.2%
- Clc1ccc(SCCCN2CCCCC2)cc1.O=C(O)C(=O)O — lower, -76%
- COc1ccc(-c2nn(-c3ccccc3)cc2/C=N/N=C(N)N)cc1OC — higher, -27.8%
- CCN(CCCCCCN)c1ccc2c(=O)[nH][nH]c(=O)c2c1 — higher, 6.75%
- Cc1ccc(CN(C(=O)Cn2nnc3ccccc32)C(C(=O)NCc2ccco2)c2cccs2)cc1 (stereo not shown) — higher, -23.1%
- CN(C(=O)COC(=O)c1ccc2c(c1)OCO2)C1CCS(=O)(=O)C1 (stereo not shown) — higher, 9.31%
- O=C(/C=C/c1cccc([N+](=O)[O-])c1)N1CCN(c2ccccn2)CC1 — higher, -41.2%
- COCCn1c(=NC(=O)CN2C(=O)CCC2=O)sc2cc(S(N)(=O)=O)ccc21 — higher, -9.48%
- CC(CC(=O)Nc1ccccc1)n1ccnc1 (stereo not shown) — higher, -5.07%
- O=c1cccc(-c2ccccc2)[nH]1 — higher, -2.53%
- COc1ccc2nc(N3CCOCC3)cc(C)c2c1 — higher, -0.452%
- Cc1ccccc1NC(=O)c1cccc2nc3ccccc3nc12 — higher, 13.8%
- O=C(Nc1cc(S(=O)(=O)N2CCOCC2)ccc1N1CCCC1)c1ccc(F)cc1 — lower, -82.3%
- O=C(Nc1cc(S(=O)(=O)N2CCOCC2)ccc1N1CCCC1)C1CC1 — higher, -0.0868%
- O=C(COC(=O)c1ccc(F)cc1)Nc1cc(S(=O)(=O)N2CCOCC2)ccc1N1CCCC1 — higher, -28.2%
- CCN(CC)S(=O)(=O)c1ccc(N2CCOCC2)c(NC(=O)COc2ccccc2)c1 — higher, -11.1%
- CCN(CC)S(=O)(=O)c1ccc(N2CCOCC2)c(NC(=O)Cc2ccccc2)c1 — higher, -36.2%
- O=C(Nc1cc(S(=O)(=O)N2CCOCC2)ccc1Oc1ccc(F)cc1)C1=COCCO1 — lower, -69.8%
- CCN(CC)S(=O)(=O)c1ccc(N2CCOCC2)c(NC(=O)CNCCc2ccccc2)c1.O=C(O)C(=O)O — lower, -63.8%
- O=C(Nc1cc(S(=O)(=O)N2CCCCC2)ccc1Oc1ccccc1)C1=COCCO1 — higher, -10.6%
- Cc1ccc(C(=O)Nc2cc(S(=O)(=O)N3CCOCC3)ccc2N2CCCC2)cc1 — higher, -8.42%
- O=C(Nc1ccc(F)cc1)Nc1cc(S(=O)(=O)N2CCOCC2)ccc1N1CCCC1 — lower, -97.4%
- O=C(Nc1cc(S(=O)(=O)N2CCOCC2)ccc1N1CCOCC1)c1ccc(S(=O)(=O)N2CCCCC2)cc1 — higher, -1.72%
- C/C=C/c1ccc(OCC(=O)Nc2cc(OC)c(OC)c(OC)c2)c(OC)c1 — higher, -3.16%
- Cc1cccc(NC(=O)c2cccc(S(=O)(=O)N(C)c3ccccc3)c2)n1 — higher, -28.7%
- CC(C)(C)c1cc(NC(=O)c2cccc([N+](=O)[O-])c2)no1 — higher, 3.8%
- O=C1CCCC2=C1C(c1ccco1)Nc1ccc(C(=O)c3ccccc3)cc1N2 (stereo not shown) — higher, 6.94%
- COc1ccc(Cn2c(=O)[nH]c3cc(C(=O)Nc4ccccc4C)ccc32)cc1 — higher, 2.66%
- O=S(=O)(c1cccc(F)c1)N1CCCN(c2ccc(C(F)(F)F)cn2)CC1 — higher, -27.3%
